# Several values for one entry are separate records, joined by “and”; a condition that tells them apart may be missing. Identical values can stand only once.
# Tested on: HL-1
# Assay: protection of cardiomyocytes from stress damage, SAR follow-up, cell-based, panel, H9c2 and HL-1, ATP luminescence, set 2 (AID 651871);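 note: cells exposed to stressor for 2 h before ATP readout; reference of the scale not given here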
# Conditions: H9c2/HL-1 cardiomyocytes, H2O2 oxidative stress; with H2O2, run 3, at 79 µM (top of the series)
row,SMILES,activity (protection/inhibition)
1,COc1cc(-c2cc(C(=O)Nc3cccc(C(=O)NCc4ccccc4)c3)c3ccccc3n2)cc(OC)c1OC,14.7%
2,COc1ccc2nc(-c3cc(OC)c(OC)c(OC)c3)cc(C(=O)NCC(=O)Nc3ccc(C(C)=O)cc3)c2c1,19.5% and 32.9%
3,CCOC(=O)c1cccc(NC(=O)CNC(=O)c2cc(-c3cc(OC)c(OC)c(OC)c3)nc3ccccc23)c1,48.4%
4,COc1ccc2c(c1OC)C(=O)N1c3ccccc3C(=O)N(Cc3cccc(Cl)c3Cl)C21 (centres undefined),5.43% and -7.46% and 6.3%

# From PubChem BioAssay AID651871 (Sanford-Burnham Center for Chemical Genomics, 2012)
